Source: PubChem BioAssay
An excerpt weighted towards active compounds, which were near 3.5% of everything screened.
Pf apPOL inh – Pf-apPOL DNA polymerase inhibition | actives 0.25% (n = 210,000) | Recombinant Pf-apPOL, molecular beacon fluorescence, 1.5 h | inhibition, % at 10 µM
mHTT CaM bind – disrupts binding of mutant huntingtin to calmodulin. P42858. actives 3.6% (n = 190,000). inhibition, % at 15 µM. AlphaScreen His-mHTT/GST-CaM binding, luminescence;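 also: 0% = both proteins with DMSO and 100% = one protein alone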
Active calls of the source: *; / = no result shown. Rule as the data show it: active = inhibition above about 50%; inactive = the rest.

SMILES | Pf apPOL inh | mHTT CaM bind
CC1(C)c2ccccc2N2CCC(=O)NC21C=Cc1cccs1 (stereo not given) | -8.9 | /
O=C(N1CCC(n2nc(-c3ccsc3)ccc2=O)CC1)C1(c2ccccc2)CC1 | -2.0 | -1.0
CN(C)CC(O)Cn1c2ccccc2c2ccccc21 (stereo not given) | -9.9 | 0.6
CC(C)(C)n1ncc2c(=O)n(CCC(=O)NCCC3=CCCCC3)cnc21 | -14.6 | -4.7
Cc1nc2c(c(N3CCCC3)n1)CN(C(=O)Nc1ccccc1C)CC2 | 3.9 | 8.1
O=C(NC(C(Cl)Cl)S(=O)(=O)c1ccccc1)c1ccccc1 (stereo not given) | 2.8 | -1.0
Cc1ccc2[nH]cc(CCNC(=O)C3CCN(c4ccc(N5CCCCC5)nn4)CC3)c2c1 | -6.8 | 77.8*
Cc1ccc(NC(=O)C2CCCN(c3ncc(-c4ccccc4)cn3)C2)cc1 (stereo not given) | -3.5 | -0.2
Cc1ccc(N=C2C(=O)Nc3ccc(C)c(Br)c32)cc1 | -3.2 | 9.0
Fc1ccc(NCc2nc3ccccc3n2Cc2ccccc2)cc1 | 0.0 | 50.0*
CCOc1ccc(CNC(=O)C2CCN(c3nnc(-c4ccc(C)cc4)o3)CC2)cc1 | -5.4 | 33.8
CC(=Nc1ccc(S(N)(=O)=O)cc1)C1=C(O)c2ccccc2C1=O | -3.6 | 8.8
COc1ccc(NS(=O)(=O)c2ccc(NC(=O)c3ccccc3O)cc2)nn1 | -4.2 | 13.0
CCc1cc(C(=O)Nc2ccc(F)cc2C)nc2ccnn12 | -4.7 | -12.4
COc1ccc(OC)c(C2Sc3ccccc3NC3=C2C(=O)c2ccccc23)c1 (stereo not given) | -54.7 | 71.0*
CC(C)OCCCNC(=O)CN1N=C(c2ccc(Cl)cc2)CCC1=O | -7.0 | 8.0
O=C(O)CC1Nc2ccccc2NC1=O (stereo not given) | 1.6 | 3.9
CCn1cnc2ccc(-c3noc(-c4cccc(OC)c4)n3)cc21 | 0.0 | 76.0*
Oc1cccnc1N=Cc1cc(I)cc(I)c1O | -1.4 | 90.0*
O=C(NCc1ccccn1)C1CCN(c2ncccc2-c2nc(-c3ccccc3)no2)CC1 | -3.5 | 0.6
O=C(c1cn(-c2ccc(Cl)cc2)nn1)N1CCCCCC1 | -0.3 | -6.7
C(=Nc1c2ccccc2nc2ccccc12)c1ccco1 | / | 55.8*
Cc1cc(-c2nnc(NC(=O)c3ccc4c(c3)OCCO4)o2)c(C)o1 | -6.3 | 1.9
O=C(CC1CCCC1)N1CCC(O)(c2ccccc2)C(N2CCCC2)C1 (stereo not given) | 0.7 | 76.9*
CCOc1ccccc1N1CCN(Cc2cc3c(cc2[N+](=O)[O-])OCO3)CC1 | -2.2 | 51.0*
SMILES | Pf apPOL inh | mHTT CaM bind
CCNc1cc(N2CCCC(CCC(=O)Nc3cc(C)ccc3OC)C2)ncn1 (stereo not given) | 1.2 | 55.5*
COC(=O)c1ccc(NC(=O)c2csc(Nc3ccc(S(C)(=O)=O)cc3)n2)cc1 | 0.7 | 1.4
O=C(CSc1ccc(-c2ccccn2)nn1)c1ccc([N+](=O)[O-])cc1 | 2.4 | 99.6*
OCCN=Cc1c(O)n(-c2c(Cl)cccc2Cl)c2ccccc12 | -0.8 | 85.0*
Cc1c(C(c2ccco2)c2c(C)n(C)n(-c3ccccc3)c2=O)c(=O)n(-c2ccccc2)n1C | 3.3 | 1.0
COc1ccc(C(=O)N2CCC(c3noc(-c4ccccc4C)n3)CC2)cc1 | 1.6 | -1.8
CCN(CC)CCC(c1ccc(N(C)C)cc1)c1c(O)cc(OC)cc1OC (stereo not given) | -5.9 | 69.6*
O=[N+]([O-])c1ccc(O)c(/C=C/c2ccc3cccc(O)c3n2)c1 | 2.6 | 59.9*
O=C(Cc1ccccc1)N1CCC(Nc2cccnc2)C1 (stereo not given) | 1.1 | 1.2
COc1ccc(C2C3=C(CCCC3=O)N=C3c4ccccc4C(=O)C32)cc1OC (stereo not given) | -2.7 | 36.0
CC1=NN(c2nc(-c3ccc(C#N)cc3)cs2)C(=O)C1 | -5.5 | 16.4
O=C1CCCC2=C1C(c1cc([N+](=O)[O-])ccc1O)C1=C(N2)c2ccccc2C1=O (stereo not given) | 3.8 | 56.0*
CC(O)(CNC(=O)NC1CCCCC1)c1ccc2c(c1)OCO2 (stereo not given) | -0.1 | 1.5
Cc1noc(CNC(=O)COc2ccccc2F)n1 | -5.0 | -9.9
O=C1OCCN1C(=O)[C@H]1[C@H](c2ccc(F)cc2)C(c2ccc(F)cc2)=NN1c1ccccc1 | 0.8 | 23.9
O=C(NCCN1CCCCC1)C1Cc2cc(C(F)(F)F)ccc2N2CCOCC12 (stereo not given) | -4.0 | 30.8
COC(=O)c1ccc(Oc2coc3c4c(ccc3c2=O)OCN(Cc2ccccn2)C4)cc1 | -36.5 | 100.2*
COc1ccc(NC(=O)C2CCN(c3cc(N4CCSCC4)ncn3)CC2)cc1OC | -13.8 | 6.7
CCC1=NN(C(=O)c2ccc(C)cc2)C(O)(c2ccc(Br)cc2)C1 (stereo not given) | 19.9 | 70.0*
COc1ccc(CCCC(=O)Nc2ccc(Cl)cc2C)cc1 | 0.7 | -2.0
Cc1oc2c3c(ccc2c(=O)c1-c1ccccc1)OCN(CC1CCCO1)C3 (stereo not given) | 0.6 | 0.2
O=C(NCC1CC1)C1CCC(c2ccc(F)cc2)N(C(=O)c2ccccc2)C1 (stereo not given) | -7.8 | 12.8
COc1cc(C2CC(=O)Nc3n[nH]c(-c4ccc(Cl)cc4)c32)ccc1O (stereo not given) | 2.5 | 100.0*
COc1ccc(/C=C/C(=O)Nc2c3c(nn2-c2ccc([N+](=O)[O-])cc2)CSC3)cc1OC | -5.7 | 45.0
CC1CN=C2C(N3CCN(C(=O)c4ccc(C#N)cc4)CC3)=NC=CN21 (stereo not given) | -12.2 | 9.2
SMILES | Pf apPOL inh | mHTT CaM bind
O=C(c1ccc(Cn2nnc3ccccc3c2=O)cc1)N1CCN(c2ccccc2)CC1 | -6.3 | 39.0
COc1ccc(C(=O)N2CCn3cnnc3C2)c(OC)c1 | -6.0 | -0.9
Cc1ccc(-n2nc3c(c2NC(=O)c2ccc(Cl)c([N+](=O)[O-])c2)CSC3)cc1 | -2.9 | -3.0
O=C(O)Cn1c2ccccc2c2nnc(SCC(=O)Nc3cccc(Br)c3)nc21 | -3.0 | 25.0
NNc1ncc(Cl)cc1Cl | -30.5 | 99.8*
CN1CCN(C(=O)C2CC2)c2ccccc21 | -3.5 | 35.8
O=C(NCc1ccc(N2CCCCC2)nc1)C1CCCCC1 | 0.0 | 9.4
CC(C)(C)c1csc(CN2CCN(CC(=O)NC3CCCCC3)CC2)n1 | -1.4 | 100.0*
CC(Oc1ccccc1)C(=O)N1CCC(n2nc(-c3ccsc3)ccc2=O)CC1 (stereo not given) | 1.9 | 71.2*
Cc1ccccc1OCC(=O)N1CCN(C2=CC3=NCC(C)N3C=N2)CC1 (stereo not given) | 0.8 | 99.5*
Cc1ccc(CN2C(=O)CCc3c(C)nc(-c4ccncc4)nc32)o1 | 9.3 | 71.4*
CCC(=O)N1CCc2c(c(C(=O)NCc3ccc4c(c3)OCO4)nn2C)C1 | -5.2 | 30.1
O=[N+]([O-])c1ccccc1CN1CCCCCCC1 | -2.8 | -1.0
CC(C)=CCOc1ccc2c(C)c(-c3ccccc3)c(=O)oc2c1 | -1.7 | -5.9
NC(=O)c1c(NC(=O)COc2ccccc2[N+](=O)[O-])sc2c1CCC2 | -1.9 | 23.6
O=C(c1cc2cn(C3CC3)cc2s1)N1CCOCC1 | -4.8 | 4.9
